Screens as filed in PubChem.
IL-1B inflam inh = inflammasome signaling inhibition, IL-1 beta readout; THP-1 LPS/ATP IL-1B secretion, AlphaLISA, 16 h; stronger effect = lower value; 360,000 compounds, 4.7% hits; AID 743279; activity change, % at 57.5 µM; in the data active = activity change below about -50%; inconclusive = mostly about -30% to -49%; note: % is set by controls: 0 for no effect and ±100 for the full control effect
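THP-1 cells pretreated 1 hr with compounds (up to 57.5 uM final), then stimulated with LPS (250 ng/mL final) plus ATP (1.25 mM final); secreted IL-1B measured by AlphaLISA after 16 hr, decreased signal indicating inhibition.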
D3 ag = agonists of human D3 dopamine receptor | max activation, % | AID 652048 | D3R DiscoveRx beta-arrestin cells, luminescence, 90 min | 410,000 compounds, 0.58% hits | P35462; in the data active = max activation above about 30%; note: 0% is about no effect
Target sequence (P35462 whole entry, looked up): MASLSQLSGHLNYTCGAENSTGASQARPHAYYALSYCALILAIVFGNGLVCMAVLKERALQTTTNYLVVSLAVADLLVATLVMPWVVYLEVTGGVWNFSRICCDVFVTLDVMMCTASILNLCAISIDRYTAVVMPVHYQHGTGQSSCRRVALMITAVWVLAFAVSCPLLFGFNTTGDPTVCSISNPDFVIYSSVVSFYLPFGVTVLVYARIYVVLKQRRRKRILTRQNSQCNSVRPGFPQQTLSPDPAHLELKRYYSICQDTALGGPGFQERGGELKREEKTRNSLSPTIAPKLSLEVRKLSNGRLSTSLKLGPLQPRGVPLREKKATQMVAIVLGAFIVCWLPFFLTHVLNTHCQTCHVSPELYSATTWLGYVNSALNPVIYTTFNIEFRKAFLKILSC
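Cells at 1500/well, incubated overnight, then treated with pinned compounds (dopamine as control) for 90 min at 37 degrees C. DiscoveRx reagent added for 30 - 60 minutes at room temperature; luminescence read.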
DT40 TDP1 CPT = DT40-hTDP1 cell growth loss with CPT. Potency, µM (titrated, usually from 46.2 µM), inactives show at the highest dose activity change, negative = growth inhibition, usual class: inhibitors. chicken DT40 Tdp1-/-;hTDP1 cells + 20 nM CPT, ATP luminescence, 48 h. 420,000 compounds, 12% hits; note: potency is the fitted concentration of half-maximal effect; % is set by controls: 0 for no effect and ±100 for the full control effect; nearly all actives have a fitted effect of over 55% in size
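Chicken DT40 Tdp1-/- cells stably complemented with human TDP1 were seeded at 400 cells/well in medium containing 20 nM camptothecin, exposed to pin-transferred compounds, and grown at 37 °C for at least 48 hr. Viability was read as ATP luminescence.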
ClpP mod = qHTS Assay for Activators of ClpP. ATP-dependent Clp protease proteolytic subunit (Bacillus subtilis (strain 168)), P80244. purified B. subtilis ClpP, FRET peptide cleavage, 20 min. Potency, µM (doses to about 57.5 µM), for inactives: at the top dose activity change, negative = active. 340,000 compounds, 1.9% hits. AID 651965, 2013; active = well fitted falling curve with a large enough effect; inconclusive = small, poorly fitted or top-dose-only effect; inactive = no such curve, though single readings can be large or run the other way; note: potency is the fitted concentration of half-maximal effect; the source files actives as falling curves though it sought activators and does not explain the sign; nearly all actives have a fitted effect of over 65% in size
Target sequence (P80244 whole entry, looked up): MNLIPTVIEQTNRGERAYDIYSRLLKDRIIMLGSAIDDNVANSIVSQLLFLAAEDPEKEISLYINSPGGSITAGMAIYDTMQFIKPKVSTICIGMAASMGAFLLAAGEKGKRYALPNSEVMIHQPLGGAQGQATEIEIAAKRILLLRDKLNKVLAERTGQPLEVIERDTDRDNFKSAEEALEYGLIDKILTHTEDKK
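Buffer: 100 mM Tris/HCl pH8, 100 mM KCl, 0.05% low protease BSA, 2.5% glycerol, 0.01% Tween-20. ClpP 10 microg/mL final; 20 min RT; delta FRET normalized to ADEP and DMSO controls.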
TDP1 cell noCPT = qHTS for Inhibitors of human tyrosyl-DNA phosphodiesterase 1 (TDP1): qHTS in cells in absence of CPT; DT40 Tdp1-/- hTDP1 cells, no CPT, ATP luminescence, 48 h; Potency, µM (doses to about 46.2 µM), for inactives: at the highest dose activity change, negative = growth inhibition, actives largely listed as inhibitors; 420,000 compounds, 15% hits; AID 686978, 2013; note: potency is the fitted concentration of half-maximal effect; % is set by controls: 0 for no effect and ±100 for the full control effect; nearly all actives have a fitted effect of over 55% in size
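Stably hTDP1-transfected Tdp1-null chicken DT40 cells were treated with library compounds minus camptothecin and grown for at least 48 hr at 37 °C, after which cellular ATP was quantified by luminescence.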
D3 antag = antagonists of human D3 dopamine receptor; D3R cells, DiscoveRx beta-arrestin luminescence, antagonist mode; stronger effect = lower value; max response, negative = inhibition, %; 360,000 compounds, 2.5% hits; in the data active = max response below about -50%; inconclusive = no clear call, values can overlap the other calls; note: % is set by controls: 0 for no effect and ±100 for the full control effect
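Cells plated overnight at 1500 cells/well, then exposed to library compounds with dopamine controls for 90 minutes at 37 degrees C. DiscoveRx reagent added for 30–60 minutes at room temperature; luminescence read, quantitative HTS format.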
* hit, by the source's call; u = inconclusive; x = no result shown. Sampled rows, rich in hits. Any-hit rate of the full collection: about 21%. Unless noted, calls come from the whole dose curve; as a rule, active = well fitted inhibition curve with a large enough effect; inconclusive = small, poorly fitted or top-dose-only effect; inactive = flat fitted curve, though single readings scatter.

SMILES | IL-1B inflam inh | D3 ag | DT40 TDP1 CPT | ClpP mod | TDP1 cell noCPT | D3 antag
O=C(NCCN1CCN(c2ccccc2)CC1)c1cccn2c(=O)c3ccccc3nc12 | -2 | 0 | u | 4% | 18µM* | 10
CCOc1ccc(NC2=C(OC)C(=O)c3ccccc3C2=O)cc1 | -83* | 11 | 21µM* | -1% | u | -23
CCC(C(=O)OC)(C(=O)OC)c1ccc([N+](=O)[O-])cc1 | 10 | 5 | -1% | x | -1% | -10
C=CCc1ccc(OCC(O)CN2CCN(c3ccccc3OC)CC2)c(OC)c1 (configuration not stated) | u | -9 | -19% | -1% | -8% | -103*
CC(C)[C@H](NC(=O)OCc1ccccc1)C(=O)OCC(=O)N1CCCCC1 | 12 | -5 | 4% | x | u | 0
CN(C)S(=O)(=O)c1cc(NC2CC(=O)N(c3ccc(F)cc3)C2=O)ccc1Cl (configuration not stated) | -1 | 9 | 9% | -1% | 9% | 16
CCc1cc2c(=O)n(Cc3ccco3)c(SCC(=O)N(C)C3CCS(=O)(=O)C3)nc2s1 (configuration not stated) | 30 | 4 | -24% | x | u | 7
C=CC[C@@H](CC(=O)N(CCO)Cc1ccccc1)C(=O)N[C@@H](C)COC(=O)[C@@H](CC=C)Cc1ccc(F)cc1 | -3 | -4 | u | 0% | 16µM* | -5
O=C(CSc1nncc2ccccc12)N1CCCCC1 | -22 | -2 | -5% | x | 4% | -13
CCOC(=O)C1=C(CSc2nc(-c3ccccc3)ccc2C#N)OC(N)=C(C#N)C1c1cccnc1 (configuration not stated) | 36 | -8 | 2.9µM* | 27% | 4.6µM* | 13
COc1ccc(-c2nn3c(-c4ccccc4C)nnc3c3ccccc23)cc1 | x | 7 | u | -13% | u | x
CC(C)C[C@H]1CNC(=O)C(=O)N1CC1CCN(CCc2ccccc2)CC1 | -7 | -14 | -12% | 0% | 17% | -76*
Cc1ccc(N2CCN(S(=O)(=O)c3ccc4oc(=O)ccc4c3)CC2)c(C)c1 | -9 | -6 | 16µM* | x | u | -11
CCOC(=O)c1sc2cccc(F)c2c1S(=O)(=O)N1CCN(c2cccc(Cl)c2)CC1 | x | -11 | u | -3% | u | x
CC1CCN(c2ccc(-c3cccc(NC(=O)C(F)(F)F)c3)nn2)CC1 | u | -7 | u | x | u | -14
S=C(c1cn(CCOc2cccc3ccccc23)c2ccccc12)N1CCCC1 | -6 | 0 | 10µM* | -1% | 13µM* | -15
COc1cccc(-c2ccnc(-n3ncc(C(=O)NCC(C)(C)CN(C)C)c3C)n2)c1 | x | x | 7% | x | 4% | x
O=C1/C(=C/c2ccccn2)SC(=S)N1Nc1ncc(C(F)(F)F)cc1Cl | -8 | 5 | 8.2µM* | x | u | -25
OC(COCCC12CC3CC(CC(C3)C1)C2)CN1CCCC1 (configuration not stated) | -2 | -22 | 18µM* | -3% | u | -19
NC1=NC[C@@H](Cc2ccc(O)cc2)N1CCc1cc(C(F)(F)F)cc(C(F)(F)F)c1 | u | 13 | u | -2% | 21µM* | 4
CC1=C(c2ccc(Cl)cc2)S(=O)(=O)N=C1N1CCN(c2cccc(C)c2)C(C)C1 (configuration not stated) | x | 7 | 5.2µM* | 1% | 5.2µM* | x
Cc1ccc(-c2nnn(CC(=O)NCC3CC3)n2)o1 | 0 | 6 | 8% | -1% | 3% | 2
Cc1ccc(NC(=O)C2CCCN2C(=O)NCc2ccccc2)cc1 (configuration not stated) | 16 | -6 | 6% | 1% | 0% | -1
COc1cccc(Nc2ccccc2C(=O)O)c1 | 26 | -1 | 5% | x | 1% | -9
CC(=O)c1ccc(NC(=O)CC(c2cccs2)N2Cc3ccccc3C2=O)cc1 (configuration not stated) | x | -6 | -24% | -1% | u | x
SMILES | IL-1B inflam inh | D3 ag | DT40 TDP1 CPT | ClpP mod | TDP1 cell noCPT | D3 antag
COc1ccc(-n2c(C)c(C(C)=O)c3cc(OC(C)=O)ccc32)cc1 | 35 | -3 | 5.2µM* | -1% | 7.3µM* | 29
COc1ccc(CCNC(=O)CCc2c(C)nc3c(c(C)nn3-c3ccc(C)cc3)c2C)c(OC)c1 | x | 6 | u | u | u | x
CCOC(=O)[C@]12CCC=C1N(Cc1ccc(Cl)cc1Cl)C(=O)[C@H](CC(=O)NCc1cccc3ccccc13)C2 | -30 | 0 | u | -7% | 23µM* | 30
O=S(=O)(c1ccc(F)cc1)N1CCC(O)(c2ccc3c(c2)OCO3)CC1 | 13 | -4 | -10% | 0% | -28% | 10
CCC(C)NS(=O)(=O)c1ccc(N2CCCCS2(=O)=O)cc1 (configuration not stated) | x | -8 | u | 0% | u | x
O=S1(=O)[C@H]2C[C@H](CO)O[C@@]2(CO)CN1Cc1ccc(-c2ccc(F)cc2)cc1 | 64 | 31* | u | 3% | u | -20
Cc1cc(Cl)ccc1OCC(=O)OC(C)C(=O)NC(N)=O (configuration not stated) | 8 | 46* | -14% | 1% | -2% | -15
COc1ccccc1N1CCN(C(=O)c2cnc(N3CCCCC3)c3ccccc23)CC1 | x | -9 | 4.6µM* | -24% | 3.7µM* | x
C[C@@H]1CN([C@@H](C)CO)C(=O)c2cc(NC(=O)C3CCCCC3)ccc2O[C@@H](C)CCCCO[C@@H]1CN(C)C(=O)CCCN(C)C | 17 | -6 | 4% | -2% | -9% | 7
COc1ccc(CC2(CO)CCN(Cc3cnc(-c4ccccc4C)nc3)CC2)cc1 | 4 | -11 | u | -1% | 13µM* | -9
Cc1ccccc1NC(=O)CC1SC(=O)N(c2ccccc2)C1=O (configuration not stated) | 25 | 1 | 6.5µM* | -2% | 4.6µM* | -92*
Cn1c(CC(=O)NNC(=O)c2ccc(F)cc2Cl)nc2ccccc21 | 8 | 1 | 16µM* | -1% | u | -2
CCOc1ccccc1CNc1nc2nc(C)c(CC(=O)OC)c(=O)n2[nH]1 | x | -6 | 0% | -11% | -13% | x
